Source: PubChem (National Center for Advancing Translational Sciences (NCATS))
An excerpt weighted towards active compounds, which were near 1.4% of everything screened.
p53 reactivator: restores transcriptional activity of mutant p53. AID 504706. actives 0.063% (n = 320,000). H1299 p53-A138V BP100-luciferase reporter, luminescence, 24 h. Potency, µM (highest dose often 92.2 µM), for inactives: at the highest dose activity change, positive = activation, usual class: activators; also: potency is read from the fitted curve at half-maximal effect; % of control where 0% means no effect; nearly all actives have a fitted effect of over 45% in size
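H1299 (p53-null), stable ts p53-A138V + BP100-Luc; 1000 cells/well, Opti-MEM/10% FBS; cpd 4 pt, 1:5; 24 h, 37 deg C, 5% CO2; detection reagent 10 min RT; luminescence.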
uPA surface inh: inhibitors of cell surface uPA generation. cell surface uPA generation assay, qHTS. Potency, µM (series often up to 38.3 µM), without a hit: top-dose activity change, negative = inhibition, usual class: inhibitors. actives 0.31% (n = 330,000); active = well fitted inhibition curve with a large enough effect; inconclusive = small, poorly fitted or top-dose-only effect; inactive = no such curve, though single readings can be large or run the other way; tested in mouse RAW 264.7 cells; also: potency is read from the fitted curve at half-maximal effect; % is scaled to controls: 0 for no effect and ±100 for the full control effect; nearly all actives have a fitted effect of over 55% in size
MmCpn inh: blocks the Methanococcus maripaludis chaperonin Mm-Cpn. actives 0.031% (n = 330,000). Potency, µM (series often up to 76.9 µM), inactives show top-dose activity, negative = inhibition, hits mostly inhibitors. purified Mm-Cpn ATPase, ADP Transcreener TR-FRET; also: potency is read from the fitted curve at half-maximal effect; % is scaled to controls: 0 for no effect and ±100 for the full control effect; nearly all actives have a fitted effect of over 80% in size
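TR-FRET (320 nm excitation; 590 and 665 nm emission) reports ADP made from 10 uM ATP by 25 nM enzyme; compounds were preincubated 10 min, reaction run 30 min, both at 37°C.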
KCNH2 3.1 inh: KCNH2 3.1 (human) potassium channel inhibition; U2OS KCNH2 3.1, thallium flux FluxOr; hits give low values; activity change, % (tested at about 1.8 µM); actives 0.95% (n = 340,000); AID 720553;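 active = maximum activity change below -70%; inconclusive = maximum activity change from -70% to -50%; inactive = maximum activity change above -50%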;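 also: thallium influx rate constant from kinetic fluorescence after stimulation buffer; % is scaled to controls: 0 for no effect and ±100 for the full control effect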
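We transduce U2OS cells with the mutant 3.1 virus, culture them overnight, load FluxOr with Red40 quencher for 45 min, then add stimulation buffer and read kinetically for 2 min to derive a normalized rate constant.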
KCNH2 WT inh: KCNH2 (human, wildtype) channel inhibition; Q12809; U2OS, BacMam KCNH2, thallium flux FluxOr; hits give low values; activity change, % at 1.84 µM; actives 0.37% (n = 340,000); AID 720551;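 active = maximum activity change below -70%; inconclusive = maximum activity change between -70% and -50%; inactive = maximum activity change above -50%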; also: % is scaled to controls: 0 for no effect and ±100 for the full control effect
Target sequence (Q12809 whole entry, looked up): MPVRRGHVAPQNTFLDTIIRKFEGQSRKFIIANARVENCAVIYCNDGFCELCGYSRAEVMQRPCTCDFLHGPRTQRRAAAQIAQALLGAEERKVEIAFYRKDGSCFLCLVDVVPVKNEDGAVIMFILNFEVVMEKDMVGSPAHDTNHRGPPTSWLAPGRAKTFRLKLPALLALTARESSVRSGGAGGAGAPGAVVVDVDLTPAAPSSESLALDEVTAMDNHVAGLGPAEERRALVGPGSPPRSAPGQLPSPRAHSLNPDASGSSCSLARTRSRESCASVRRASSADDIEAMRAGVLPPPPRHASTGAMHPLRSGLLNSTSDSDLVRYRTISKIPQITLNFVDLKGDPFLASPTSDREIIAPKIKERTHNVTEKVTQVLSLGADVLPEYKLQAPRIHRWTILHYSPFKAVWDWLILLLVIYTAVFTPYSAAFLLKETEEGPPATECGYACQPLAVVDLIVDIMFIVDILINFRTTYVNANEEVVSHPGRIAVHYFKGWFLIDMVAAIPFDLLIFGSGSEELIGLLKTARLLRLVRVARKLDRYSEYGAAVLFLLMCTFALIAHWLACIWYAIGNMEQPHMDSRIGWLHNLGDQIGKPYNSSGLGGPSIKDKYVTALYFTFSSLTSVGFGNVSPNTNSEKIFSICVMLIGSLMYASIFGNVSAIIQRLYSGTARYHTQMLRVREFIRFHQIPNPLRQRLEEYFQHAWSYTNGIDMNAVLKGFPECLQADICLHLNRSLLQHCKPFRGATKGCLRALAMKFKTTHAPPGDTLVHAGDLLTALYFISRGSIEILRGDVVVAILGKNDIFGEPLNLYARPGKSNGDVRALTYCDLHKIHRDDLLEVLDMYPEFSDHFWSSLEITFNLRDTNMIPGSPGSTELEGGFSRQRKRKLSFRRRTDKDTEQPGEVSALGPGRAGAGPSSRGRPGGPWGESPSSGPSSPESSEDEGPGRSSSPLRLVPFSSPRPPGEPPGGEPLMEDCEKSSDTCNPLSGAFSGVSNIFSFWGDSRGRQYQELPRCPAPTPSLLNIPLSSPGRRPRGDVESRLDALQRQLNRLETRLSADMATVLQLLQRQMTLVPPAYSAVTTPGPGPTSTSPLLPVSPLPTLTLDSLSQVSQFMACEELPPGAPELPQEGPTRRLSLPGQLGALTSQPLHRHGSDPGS
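U2OS cells were transduced with wild-type KCNH2 virus (2.03 x 10^8 / mL) for 4 h at room temperature, then cultured overnight at 37 C. Thallium flux was read with FluxOr dye. Rate constants were normalized to DMSO controls.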
ASM inhibitor: inhibitors of human secretory acid sphingomyelinase; P17405; placental ASM, HMU-PC fluorogenic substrate, 60 min; Potency, µM (highest dose often 57.5 µM), for the others: top-dose activity change, negative = inhibition, hits mostly inhibitors; actives 0.006% (n = 340,000); also: potency is read from the fitted curve at half-maximal effect
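Fluorescence read-out (Ex 386 nm, Em 447 nm) after stopping the reaction at pH 10. Enzyme: ASM from human placenta; substrate HMU-PC0, 9 uM final; 60 min, 37 °C. Compound preincubation 10 min, ambient temperature.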
An asterisk follows results filed as active; ? = inconclusive; nt = not tested or not shown; [ ] = dose if it differs, or a comment. Unless noted, calls follow the shape of the dose curve; as a rule, active = well fitted curve in the direction sought with a large enough effect; inconclusive = small, poorly fitted or top-dose-only effect, or another doubt; inactive = no such curve, though single readings can be large; an effect the other way counts as inactive or inconclusive.

SMILES	p53 reactivator	uPA surface inh	MmCpn inh	KCNH2 3.1 inh	KCNH2 WT inh	ASM inhibitor
COc1ccc(C(CCN2CCOCC2)c2c(OC)cc(OC)c3c(-c4ccccc4)cc(=O)oc23)cc1 (stereo not given)	-6.7%	14.1µM*	1.7%	-44.1	5.9	-9.4%
COc1ccc(N=C(N)SCc2ccccn2)cc1	35.5µM*	-15.0%	2.5%	-4.9	17.3	3.5%
COc1ccc(S(=O)(=O)N2CCCCC2)cc1NC(=O)Cc1cccs1	-4.8%	4.9%	-0.8%	-76.1*	-6.4	1.8%
C[C@H](CO)N1C[C@H](C)[C@@H](CN(C)Cc2ccccc2)Oc2c(NC(=O)Cc3ccccc3)cccc2C1=O	-5.9%	?	1.8%	-7.8	-1.1	0.9%
CCOc1ccc(NCc2cccn2-c2nnc(N3CCC(C(=O)NCCCN4C(C)CCCC4C)CC3)s2)cc1 (stereo not given)	?	-8.7%	-5.4%	13.2	-228.0*	1.9%
COc1ccccc1C1CCN(Cc2cccc(C(=O)N3CCC(O)CC3)c2)CC1	-5.4%	-2.5%	-0.6%	11.0	10.9	-0.5%
COc1cc(O)c(C(CCN2CCCC2)c2ccc3c(c2)OCO3)c(OC)c1 (stereo not given)	-4.1%	-3.9%	-5.3%	nt	nt	-1.4%
COc1cc2c(cc1OC)C(c1ccc(C(F)(F)F)cc1)CC(=O)N2 (stereo not given)	-0.9%	-4.8%	0.0%	-5.5	4.3	-1.6%
O=C(c1ccc2oc(CCCc3ccccc3)nc2c1)N1CCCC1	?	2.8%	0.2%	17.8	-3.8	nt
O=C1OC2(CCCCC2)CC2=C1C1O[C@](CCCCN3C(=O)c4ccccc4C3=O)(Cc3ccccc31)O2	nt	nt	-3.3%[15.4 µM]	nt	nt	nt
CCS(=O)(=O)N1Cc2ccccc2CC1C(=O)NCCc1c[nH]c2ccccc12 (stereo not given)	-3.8%	-0.1%	-0.2%	-2.7	-6.4	0.9%
Cc1cc(NC(=O)C23CCC(C)(C(=O)O2)C3(C)C)no1 (stereo not given)	-4.1%	nt	0.5%	-191.3*	-22.1	-0.9%
O=C(CNC(=O)c1ccncc1)N/N=C/c1ccc(Br)cc1	-5.2%	-1.6%	0.9%	-108.9*	11.2	3.7%
O=C(NC(=S)NCc1ccccc1)c1cccnc1	0.7%	0.9%	-1.0%	25.6	-77.6*	0.8%
CCN(CC)Cc1ccc(NC(=O)c2sc3cc(Cl)ccc3c2Cl)cc1	0.9%	0.6%	-0.2%	-95.0*	5.6	-12.8%
N#Cc1cccc(NC(=O)CSc2ccc3c4c(cccc24)C(=O)c2ccccc2-3)c1	-4.0%	0.0%	1.2%	-78.4*	-100.4*	-3.6%
COc1cc(N=Nc2ccccc2C(=O)O)ccc1O	?	-0.4%	-1.9%	0.3	-5.4	-1.4%
Cc1nc(SCC(=O)Nc2cccc(Cl)c2)n[nH]1	-7.8%	-2.0%	2.0%	0.1	1.5	0.7%
O=C(Nc1ccc(Cc2ccncc2)cc1)c1ccc([N+](=O)[O-])o1	nt	-9.4%	0.9%	-33.9	-13.6	-1.8%
S=C1NC[C@H](Cc2ccccc2)N1CC1CCN(CCCC2CCCC2)CC1	nt	-29.4%	nt	-87.8*	-39.8	-0.6%
Cc1ccc(C(=O)N2CCN(c3ccc(NC(=O)c4ccc(Br)o4)cc3)CC2)cc1	-2.7%	-11.5%	0.8%	-83.1*	13.6	-4.3%
O=C(NCCCCc1ccccc1)c1cccc(NC(=O)C2CCCC2)c1	nt	-1.2%	nt	nt	-3.1	-7.0%
CN(C)CCNc1ncnc2c1sc1nc(-c3ccccc3)c3c(c12)CCCC3	-14.1%	1.1%	-0.2%	0.1	1.9	?
O=C(CN1CCCCCC1)NN(Cc1ccccc1)c1ccccc1	-2.4%	-0.8%	-0.6%	-95.5*	-44.5	2.7%
Cn1c(N2CCN(C(=O)NCc3ccccc3)CC2)nc2ccccc21	-5.4%	1.7%	-1.3%	-12.5	5.8	1.3%
